Many of the other results were omitted from the sample, so hits are more common in it than they were.
Dicer processing: blocks human Dicer maturation of pre-miR-21; 47,000 tested, 6% active; cat-ELCCA pre-miR-21 Dicer processing, chemiluminescence; stronger effect = higher value; z-score at 25 µM; in the data active = z-score above about 3, passing the limit was not always enough;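 also: plate controls were vehicle for no effect and no enzyme for full effect; higher signal means more uncleaved substrate so more Dicer inhibition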
Target sequence (Q9UPY3 whole entry, looked up): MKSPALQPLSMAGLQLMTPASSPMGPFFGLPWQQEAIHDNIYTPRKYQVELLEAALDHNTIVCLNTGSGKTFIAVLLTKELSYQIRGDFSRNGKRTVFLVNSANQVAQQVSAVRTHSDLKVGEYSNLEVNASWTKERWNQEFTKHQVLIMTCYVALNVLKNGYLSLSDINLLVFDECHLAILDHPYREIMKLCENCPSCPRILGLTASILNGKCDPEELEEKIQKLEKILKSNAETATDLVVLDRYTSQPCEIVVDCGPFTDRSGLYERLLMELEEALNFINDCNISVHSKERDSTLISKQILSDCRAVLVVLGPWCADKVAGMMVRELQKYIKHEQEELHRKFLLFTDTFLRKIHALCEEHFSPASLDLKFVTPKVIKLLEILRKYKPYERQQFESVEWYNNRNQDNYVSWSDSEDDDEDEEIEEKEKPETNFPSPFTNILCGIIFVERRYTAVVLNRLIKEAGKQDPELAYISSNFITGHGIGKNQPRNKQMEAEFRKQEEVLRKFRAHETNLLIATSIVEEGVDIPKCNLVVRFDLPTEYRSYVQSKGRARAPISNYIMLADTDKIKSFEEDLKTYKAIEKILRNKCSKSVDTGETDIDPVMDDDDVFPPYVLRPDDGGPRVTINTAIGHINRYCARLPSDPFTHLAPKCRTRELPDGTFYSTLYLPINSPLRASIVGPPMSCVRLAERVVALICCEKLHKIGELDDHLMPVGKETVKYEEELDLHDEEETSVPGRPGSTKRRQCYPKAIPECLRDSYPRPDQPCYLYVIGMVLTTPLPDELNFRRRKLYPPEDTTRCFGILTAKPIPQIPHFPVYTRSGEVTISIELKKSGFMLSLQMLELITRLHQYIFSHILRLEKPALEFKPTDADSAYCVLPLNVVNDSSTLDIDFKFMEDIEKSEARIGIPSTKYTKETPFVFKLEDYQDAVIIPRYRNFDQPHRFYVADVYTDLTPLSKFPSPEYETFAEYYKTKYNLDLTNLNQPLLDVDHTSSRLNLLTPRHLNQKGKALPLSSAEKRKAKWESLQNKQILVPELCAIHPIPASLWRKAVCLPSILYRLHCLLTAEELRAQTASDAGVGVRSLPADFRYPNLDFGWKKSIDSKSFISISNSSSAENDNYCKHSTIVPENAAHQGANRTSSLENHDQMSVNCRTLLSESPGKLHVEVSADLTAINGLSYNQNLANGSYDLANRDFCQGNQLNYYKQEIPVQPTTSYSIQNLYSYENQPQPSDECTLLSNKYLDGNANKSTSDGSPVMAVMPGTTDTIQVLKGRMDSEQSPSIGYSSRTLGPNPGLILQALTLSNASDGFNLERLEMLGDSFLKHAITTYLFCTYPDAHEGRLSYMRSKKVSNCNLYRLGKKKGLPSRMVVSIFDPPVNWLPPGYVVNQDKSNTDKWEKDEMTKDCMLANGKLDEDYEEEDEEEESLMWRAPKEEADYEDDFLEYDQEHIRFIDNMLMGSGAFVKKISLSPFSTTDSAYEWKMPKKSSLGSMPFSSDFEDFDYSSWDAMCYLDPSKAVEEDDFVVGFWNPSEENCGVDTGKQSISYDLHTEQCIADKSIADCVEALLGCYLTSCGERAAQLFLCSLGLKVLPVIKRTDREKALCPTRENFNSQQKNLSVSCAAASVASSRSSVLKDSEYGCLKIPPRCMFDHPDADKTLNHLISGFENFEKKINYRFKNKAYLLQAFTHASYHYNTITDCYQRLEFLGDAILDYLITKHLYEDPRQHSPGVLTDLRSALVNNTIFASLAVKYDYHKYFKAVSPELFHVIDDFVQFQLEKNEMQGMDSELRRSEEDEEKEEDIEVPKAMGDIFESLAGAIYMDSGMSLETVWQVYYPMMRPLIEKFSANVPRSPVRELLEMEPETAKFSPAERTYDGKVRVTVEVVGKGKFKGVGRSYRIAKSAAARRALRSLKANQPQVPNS
Active calls of the source: *.

SMILES	Dicer processing
Nc1nc2ccc(CC(=O)O)cc2s1	-2.34
CCOC(=O)CNC(=O)c1ccccc1	2.8
O=c1c(-c2ccc(O)cc2)coc2cc(O)cc(O)c12	-1.4
CN1CCc2c(sc3c2C(=O)NC(c2ccc(OCc4ccccc4)cc2)N3)C1 (stereo unspecified)	-1.42
CN(C)S(=O)(=O)N(Cc1ccc(C(C)(C)C)cc1)c1ccccc1	-1.43
COC(=O)c1ccccc1N1CC(C(=O)O)CC1=O (stereo unspecified)	2.34
CCOC(=O)/C(C#N)=C/c1ccc(Br)cc1	0.77
CN(/N=C/c1ccccc1Cl)c1ncc(C(F)(F)F)cc1Cl	-0.08
Fc1ccccc1N1CCN(C2CCN(Cc3ccncc3)CC2)CC1	2.24
CC1CC(=O)Nc2ccccc2N1C(=O)CCC(=O)O (stereo unspecified)	-1.78
COC(=O)c1ccccc1NC(=O)/C(C#N)=C\c1cc(Cl)cc(Cl)c1	-1.75
Cc1onc(-c2c(Cl)cccc2Cl)c1NC(=O)N(C)c1ccc(Cl)cc1	1.21
O=C(/C=C/Sc1ccccn1)c1cccc(Br)c1	-2.35
Cc1nc2ccccn2c1C(=O)NNS(C)(=O)=O	0.01
O=C(O)c1cc2c(ccc3ccccc32)o1	1.01
CCn1c2ccccc2c2nnc(SCC(=O)c3ccccc3)nc21	1.58
Cc1cc(C)c2c(N)c(C(=O)c3ccccc3)sc2n1	-0.42
Cc1c(C)n(C(=O)CSc2nc(O)cc(=O)[nH]2)c2ccccc12	-1.21
N#CCC(=O)NNC(=S)Nc1ccc(F)cc1	3.31*
Cc1cccc(Oc2ccc(N=Cc3ncc([N+](=O)[O-])n3C)cn2)c1C	3.79
COc1cc(C2CC(=O)Nc3nc(N)[nH]c(=O)c32)ccc1OCc1ccc(Cl)cc1 (stereo unspecified)	-0.79
O=C(NCc1ccc2c(c1)OCO2)C1CC(c2cccc(Br)c2)=NO1 (stereo unspecified)	-0.75
Cc1ccc(I)c(C(=O)OCC(=O)c2ccc(Br)cc2)c1	1.22
O=c1[nH]c(CN2CCOCC2)nc2ccccc12	6.86*
CC1=C(C(=O)OCc2ccccc2)C(c2ccc(OCc3ccccc3)cc2)n2ncnc2N1 (stereo unspecified)	3.1*
SMILES	Dicer processing
CCOC(=O)C(C(=O)OCC)=C(Nc1ccc(Cl)cc1)SC	0.39
O=C(/C=C/c1cccs1)NC(=S)Nc1ccccc1Cl	-0.84
CC1(C)CC(=O)C2=C(C1)OC1=C(C2)C(=O)CC(C)(C)C1	0.85
Clc1ccc(Nc2nc(-c3ccncc3)nc3ccccc23)cc1	3.97*
CC1(C)CCC(=O)N(c2ccc(OC(F)(F)F)cc2)C1=O	1.98
O=C(Nc1cccc2[nH]ccc12)c1cccc(C(F)(F)F)c1	2.11
COc1ccc(C(=O)COc2cc(=O)oc3ccccc23)cc1	10.4
CCCCCCCNC1CC(=O)N(c2ccc(Cl)cc2)C1=O (stereo unspecified)	-0.55
COc1ccc(C(Nc2cc(C)ccn2)c2ccc3ccc(C)nc3c2O)cc1 (stereo unspecified)	1.35
CCn1c(SCC(=O)c2c[nH]c3ccccc23)nnc1-c1ccco1	3.41*
S=C(Nc1ccc(C2CCCCC2)cc1)N1CCSCC1	-2.2
CCc1ccc(S(=O)(=O)Nc2ccc3oc4c(c3c2)CCCC4)cc1	2.13
CN(C)c1ccc(C(=O)NNC(=O)c2cc([N+](=O)[O-])ccc2N)cc1	2.06
CC(C)(C)c1ccc(-c2noc(CSc3n[nH]c(=O)n3-c3cccnc3)n2)cc1	1.69
Clc1ccc(-c2nc3c4ccccc4ccn3c2CN2CCOCC2)cc1	-0.48
O=C(Nc1c(-c2ccccc2)nc2ccc(Cl)cn12)c1ccco1	1.28
COc1ccccc1Nc1nc(C)c([N+](=O)[O-])c(Nc2ccccc2OC)n1	1.29
COc1cc(C2SCc3cc(C)c(C)cc3CS2)ccc1O	1.11
COc1ccc(C2N=C(N)Nc3nc4ccccc4n32)c(OC)c1 (stereo unspecified)	0.18
Cc1ccc(OCCSc2nc3ncnc(N)c3[nH]2)c(C(C)C)c1	3.6*
CCOCCOC(=O)C1=C(C)NC2=C(C(=O)CC(C)(C)C2)C1c1ccc(OC)c(O)c1 (stereo unspecified)	0.73
CC(C)=CC(=O)NCCSCc1ccc(Cl)cc1	-1.9
O=C(Nc1cc(S(=O)(=O)c2ccccc2)cs1)c1ccc(Cl)cc1	0.61
COCCCNC(=O)c1nc2ccccc2c(=O)n1/N=C/N(C)C	0.57
CN(C(=O)c1ccccc1)C(=O)N(C)C(=O)c1ccccc1	-1.42
SMILES	Dicer processing
CN(NC(=O)c1ccncc1)c1ccc(C(F)(F)F)cc1[N+](=O)[O-]	-0.71
COc1ccccc1N1CCN(C2CCN(S(=O)(=O)c3ccc(Cl)cc3)CC2)CC1	3.59*
CCOC(=O)c1cc(-c2ccc(Cl)cc2)n(-c2ccccc2)c1C	1.89
CN(C)/C=C/C(=O)c1cccc(C#N)c1	-0.24
CCOC(=O)Cc1nn(Cc2nc(C(=O)OCC)cs2)c(=O)c2ccccc12	0.22
O=c1[nH]c2sc(-c3ccccc3)cc2c(=O)n1-c1cccc(Cl)c1	4.38*
CSc1sc(Br)c2c1/C(=N/OC(=O)c1ccccc1Cl)CC(C)(C)C2	-0.22
Cc1ccc(S(=O)(=O)NC(=O)Nc2ccc(C#N)cc2)cc1	0.53
CCOC(=O)C1=C(O)CCN(C)C1	13.6*
CCOC(=O)CSC(=S)Nc1cc(C(F)(F)F)cc(C(F)(F)F)c1	1.88
O=C(/C=C1/NCCS1)c1ccc(Cl)cc1	3.78*
Nc1nc2ccc(-c3nc4ccccc4o3)cc2s1	1.84
COCCN1C2=C(C(=O)CC(C)(C)C2)C(c2cc(Cl)c(O)c(OC)c2)C2=C1CC(C)(C)CC2=O	0.49
O=C(O)CCCCC(=O)Nc1ccc(Br)cn1	-1.4
CCOC(=O)c1c(NC(C)=O)sc2c(O)c(Sc3ccccc3)ccc12	4.11*
O=S(=O)(c1ccc(Cl)c2ccccc12)N1CCN(c2ccccc2)CC1	1.52
O=C1CCCc2c1cc(C(=O)O)c(=O)n2-c1ccccc1	3.73*
O=C1Nc2ccccc2/C1=C/c1c(Sc2ccc(Cl)cc2)nc2sccn12	5.71*
CCOC(=O)c1cc(-c2ccc(Cl)cc2)oc1/C=N/OC(=O)c1ccco1	-0.64
CCOc1ccc(Nc2cc(C)nc3ccc(OC)cc23)cc1	2.86
COc1cc(C2Oc3c(OC)cccc3C3CC(c4cc(C)ccc4O)=NN32)ccc1O (stereo unspecified)	14*
CCCCCCCNc1c2c3c(cccc3n(C)c1=O)C(=O)c1ccccc1-2	-0.78
CC=C(C)C(=O)O[C@H]1[C@H](OC(C)=O)C2(CO)C(CC1(C)C)C1=CCC3C4(C)CCC(OC5O[C@H](C(=O)O)[C@@H](O[C@@H]6O[C@H](CO)[C@@H](O)[C@H](O)[C@H]6O)[C@H](O)[C@H]5O[C@@H]5O[C@H](CO)C(O)[C@H](O)[C@H]5O)[C@](C)(CO)C4CCC3(C)[C@]1(C)C[C@H]2O (stereo partly specified)	0.57
CC1=C(C(=O)OCC(C)C)C(c2ccc(N(C)C)cc2)C2=C(CC(c3ccccc3)CC2=O)N1 (stereo unspecified)	3.62*
COC(=O)Cn1nnc(N2CCOCC2)n1	0.53
CC(=O)OC[C@@H](OC(C)=O)[C@@H](OC(C)=O)C1OC(=O)C2N(C(C)=O)[C@H]1SC2(C)C (stereo partly specified)	-0.11
CCC(Sc1nccn1C)C(=O)Nc1cc(C)on1 (stereo unspecified)	0.93
